Screens from PubChem BioAssay.
TDP1 block – TDP1 (human) enzyme inhibition; recombinant TDP1, AlphaScreen DNA substrate cleavage; Potency, µM (top dose mostly 130 µM), without a hit: at the top dose activity change, negative = inhibition, most hits filed as inhibitors; actives 0.28% (n = 350,000); also: nearly all actives have a fitted effect of over 40% in size
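Here, a 5' biotin and 3' phosphotyrosine-FITC DNA oligonucleotide reports Tdp1 activity: intact substrate bridges AlphaScreen beads, while cleavage leaves a 3' phosphate and drops signal. All incubations at room temperature.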
PLK1 PBD inh – inhibitors of human PLK1 polo-box domain binding; Plk1 PBD binding of FITC phosphopeptide, fluorescence polarization; Potency, µM, inactives show max response, negative = inhibition, usual class: inhibitors; actives 2.8% (n = 360,000); AID 720504; also: series mostly up to about 57 µM; nearly all actives have a fitted effect of over 65% in size
GCN5L2 inh – inhibitors of human GCN5L2 histone acetyltransferase | GCN5L2 HAT assay, ThioGlo1 CoA-SH fluorescence | AID 504327 | actives 0.21% (n = 390,000) | Q92830 | Potency, µM (highest dose often 58.9 µM), for inactives: at the top dose activity change, negative = inhibition, hits mostly inhibitors
Target sequence (Q92830 whole entry, looked up): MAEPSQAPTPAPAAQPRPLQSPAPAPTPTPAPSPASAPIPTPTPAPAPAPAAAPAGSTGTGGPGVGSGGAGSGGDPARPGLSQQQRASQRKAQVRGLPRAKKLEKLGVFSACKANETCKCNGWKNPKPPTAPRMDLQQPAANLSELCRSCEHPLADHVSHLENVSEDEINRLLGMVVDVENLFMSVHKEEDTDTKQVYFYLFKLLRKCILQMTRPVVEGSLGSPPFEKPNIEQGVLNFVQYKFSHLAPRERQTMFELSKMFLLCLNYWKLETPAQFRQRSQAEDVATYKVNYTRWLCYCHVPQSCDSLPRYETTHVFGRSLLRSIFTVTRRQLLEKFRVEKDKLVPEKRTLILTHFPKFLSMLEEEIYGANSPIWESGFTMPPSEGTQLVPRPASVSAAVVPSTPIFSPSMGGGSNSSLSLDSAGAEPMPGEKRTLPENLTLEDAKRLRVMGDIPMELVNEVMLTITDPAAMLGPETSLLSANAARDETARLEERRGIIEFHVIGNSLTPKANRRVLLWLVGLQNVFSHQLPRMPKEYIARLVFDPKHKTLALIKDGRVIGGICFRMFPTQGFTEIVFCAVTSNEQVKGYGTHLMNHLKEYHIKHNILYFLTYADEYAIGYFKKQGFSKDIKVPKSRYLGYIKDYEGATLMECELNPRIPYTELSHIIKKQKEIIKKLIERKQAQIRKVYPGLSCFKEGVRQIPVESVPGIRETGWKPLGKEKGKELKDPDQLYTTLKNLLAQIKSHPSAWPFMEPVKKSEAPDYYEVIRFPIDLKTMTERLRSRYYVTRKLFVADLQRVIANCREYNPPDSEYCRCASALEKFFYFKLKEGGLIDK
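Compounds, pin-transferred from DMSO stocks, meet 20nM GCN5L2 for 15 min before the reaction begins with H3(1-25) peptide (75uM) and acetyl-CoA (70uM). Thiol-reactive ThioGlo1 reports CoA release over 20 min at room temperature.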
DT40 TDP1 no CPT – qHTS for Inhibitors of human tyrosyl-DNA phosphodiesterase 1 (TDP1): qHTS in cells in absence of CPT; actives 15% (n = 420,000); DT40 Tdp1-/- hTDP1 cells, no CPT, ATP luminescence, 48 h; Potency, µM (doses to about 46.2 µM), without a hit: at the top dose activity change, negative = growth inhibition, usual class: inhibitors; also: nearly all actives have a fitted effect of over 55% in size
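Chicken DT40 Tdp1-/- cells stably complemented with human TDP1 were seeded at 400 cells/well with DMSO in place of 20 nM camptothecin. After compound pinning, cells grew at least 48 hr at 37 °C; viability read by CellTiter-Glo luminescence.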
DT40 TDP1 CPT – growth inhibition of DT40 Tdp1-/-;hTDP1 cells with camptothecin (screen for TDP1 inhibitors) | chicken DT40 Tdp1-/-;hTDP1 cells + 20 nM CPT, ATP luminescence, 48 h | Potency, µM (titrated, usually from 46.2 µM), inactives show top-dose activity change, negative = growth inhibition, usual class: inhibitors | AID 686979 | actives 12% (n = 420,000); also: nearly all actives have a fitted effect of over 55% in size
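Cell growth measured by CellTiter-Glo luminescence after a minimum 48 h, 37 C compound exposure with 20 nM CPT in Tdp1-knockout DT40 cells stably expressing hTDP1, seeded 400/well; qHTS titration format.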
VDR inh – inhibitors of human vitamin D receptor | VDR-SRC2-3 peptide fluorescence polarization, 2 h | actives 0.93% (n = 400,000) | AID 504847 | P11473 | Potency, µM, for the others: max response, negative = inhibition, most hits filed as inhibitors
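After 23 nl compound addition and a short centrifugation, plates sat for 2 hours at ambient temperature; polarization of fluorescence then indicated loss of VDR binding to peptide SRC2-3.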
* marks the source's active call; other numbers are inactive results; ? = inconclusive; . = no result shown; [ ] = dose if it differs, or a comment. This is a sample that favours compounds with a hit; in the whole collection about 18% have one here. Calls follow the shape of the dose curve; as a rule, active = well fitted curve in the direction sought with a large enough effect; inconclusive = small, poorly fitted or top-dose-only effect, or another doubt; inactive = no such curve, though single readings can be large; an effect the other way counts as inactive or inconclusive. % is scaled to controls: 0 for no effect and ±100 for the full control effect; potency is read from the fitted curve at half-maximal effect.

SMILES	TDP1 block	PLK1 PBD inh	GCN5L2 inh	DT40 TDP1 no CPT	DT40 TDP1 CPT	VDR inh
CC(=O)N1CCc2cc(CNS(=O)(=O)c3ccc(F)cc3)ccc21	3%	.	-2%	-23%	1%	6%
O=S(=O)(NCc1ccccc1Cl)c1ccc(-c2cnc(C3CC3)o2)cc1	-1%	.	13%	2.9µM*	3.7µM*	6%
COc1cc(C)ccc1OCC(=O)NC1CCCCCC1	0%	1%	0%	?	0%	15%
Cc1cc(Br)ccc1NC(=O)C1CCCN(S(=O)(=O)c2cccc3nonc23)C1 (stereo not drawn)	2%[12.3 µM]	.	-5%	-40%	?	-26%
CCc1ccc(-c2nc(CN3CCCC(C(=O)NCCc4ccc(OC)c(OC)c4)C3)c(C)o2)cc1 (stereo not drawn)	9%	-5%	-15%	13µM*	23µM*	-3%
S=c1[nH]cnc2scc(-c3ccc(Br)cc3)c12	3%	?	-5%	5.8µM*	?	-12%
COC(=O)c1ccc(NC(=O)c2sc3nc(-c4ccccc4)cn3c2C)cc1	6%	5%	-10%	2.6µM*	6.5µM*	10%
COc1ccccc1NC(=O)c1oc2ccccc2c1NC(=O)c1ccco1	0%	-6%	3%	?	-18%	2%
O=c1cc(CN2CCN(Cc3ccccc3)CC2)c2ccc(O)c(O)c2o1	.	-7%	-23%	15µM*	10µM*	7%
Cc1cc(C(=O)N2CCN(c3ccc(F)cc3)CC2)c2c(C)nn(-c3cccc(Cl)c3C)c2n1	2%	.	-3%	15µM*	21µM*	12%
Cc1cc(C)c2c(CC(=O)Nc3ccc(S(=O)(=O)N4CCCCC4)cc3)coc2c1	-2%	.	-7%	10µM*	21µM*	15%
O=c1c2sc3nc(N4CCOCC4)c4c(c3c2ncn1-c1ccccc1)CCCC4	7%	-7%	-8%	?	?	-3%
CCCCCCN1C[C@@H](O)[C@H](n2cc(-c3ccc(F)cc3)nn2)C[C@@H]1c1ccc(OC)cc1	.	2%	.	?	2%	.
COc1ccc(C2=CC(=O)C[C@H](c3ccc(F)cc3)C2)c(OC)c1	2%	-1%	-1%	?	?	-1%
O=C(CCl)N1c2ccccc2SCC1c1ccccc1 (stereo not drawn)	?	3µM*	-3%	3.3µM*	2.6µM*	?
COc1ccccc1N(C)S(=O)(=O)c1ccc(C(=O)Nc2ccc(C)cc2C)cc1	-8%[0.505 µM]	-9%	-1%	23µM*	?	5%
CCOC(=O)c1cccc(NC(=O)c2oc3c(c2C)-c2nn(CC)cc2CC3)c1	4%	.	-4%	?	?	-4%
CCC1CCCCN1Cc1nc2c(c(=O)n(C)c(=O)n2C)n1Cc1c(F)cccc1Cl (stereo not drawn)	2%	.	.	?	?	6%
Cc1ccc(Cl)cc1NC(=S)Nn1cnnc1	7%	11µM*	4%	12%	-19%	79µM*
CCCCCCCCN1C(=O)[C@H](CC(=O)N2CCC(c3ccccc3)CC2)C[C@@]2(C(=O)OC)CCCCC=C12	.	-5%	.	18µM*	?	.
O=C(NCC1CCCO1)C(c1ccc(F)cc1)N(Cc1ccc(F)cc1)C(=O)Cn1nnc(-c2cccs2)n1 (stereo not drawn)	-2%	-8%	-2%	?	-28%	-9%
O=C(NCc1cc(Cl)cc(Cl)c1)c1ccc2sc([C@H]3C[C@H](O)[C@@H](CO)O3)nc2c1	.	-2%	.	?	21µM*	.
COc1ccc([C@@H]2C[C@H](c3ccccc3)Oc3cc(C)cc(C)c32)cc1	-2%	5%	0%	-12%	-12%	-12%
Cc1ccc([C@@H]2CC=C(C(=O)O)[C@H](c3ccccc3)N2S(=O)(=O)c2ccc(C)cc2)cc1	-2%	-4%	-7%	-12%	-1%	1%
CCCS(=O)(=O)NC(=O)C1(C)CCN(C(=O)c2ccc(C(F)(F)F)nc2C)C1 (stereo not drawn)	.	2%	.	4%	-5%	.
SMILES	TDP1 block	PLK1 PBD inh	GCN5L2 inh	DT40 TDP1 no CPT	DT40 TDP1 CPT	VDR inh
CCOC(=O)COc1ccc(-c2nnc(-c3ccccc3)o2)cc1	0%	-5%	-1%	-24%	-25%	-3%
CCOc1ccc(-c2ccc(NS(=O)(=O)c3cc(C)c(C)cc3C)cc2)nn1	7%	.	-14%	18µM*	23µM*	13%
Cc1nnc2n(Cc3ccccc3)c(=O)c3c4c(sc3n12)CCCC4	10%	.	-7%	.	.	.
CCOc1ccc(-c2cncc3nccn23)cc1	.	-1%	.	-26%	-22%	.
CCCCN(CC)C(=O)CSc1nc2n[nH]c(C)c2c(=N)n1-c1ccc(CC)cc1	1%	.	-12%	5.2µM*	10µM*	7%
Cc1ccccc1CCNC(=O)c1ccc2c(c1)nc1n2CCCCC1	3%	.	2%	?	?	4%
COc1ccc(/C=C/C(=O)N(Cc2cccs2)C2CCS(=O)(=O)C2)cc1 (stereo not drawn)	.	-12%	-2%	-23%	?	9%
C=CCOc1ccc(/C=C2\SC(=S)N(NS(=O)(=O)c3ccccc3)C2=O)cc1	.	21µM*	-12%	4%	-3%	?
O=C(CCl)Nc1c(C(=O)Nc2ccc3c(c2)OCCO3)oc2ccccc12	?	-11%	2%	10µM*	5.2µM*	-3%
Cc1ccc(C)c(N2CCN(C(=O)c3ccc4[nH]c(C)c(C)c4c3)CC2)c1	11%	.	-15%	12µM*	12µM*	-3%
CCCCC(C(=O)NC1CCCC1)N(Cc1ccco1)C(=O)Cn1nnc(-c2ccc(F)cc2)n1 (stereo not drawn)	6%	24µM*	-6%	23µM*	23µM*	-17%
CCOC(=O)CC1(NC(=O)C2CCC(=O)N(CCc3ccc(OC)cc3)C2)CCCCC1 (stereo not drawn)	3%	1%	-1%	-2%	-16%	8%
Cc1ccn2cc(-c3cnoc3C)nc2c1	-5%	27µM*	0%	?	?	-13%
CN(Cc1ccco1)C(=O)c1cccc(S(=O)(=O)N2CCN(Cc3ccccc3)CC2)c1	.	-6%	.	?	?	.
O=C1N2CCCc3cccc(c32)C12Nc1ccccc1S2 (stereo not drawn)	7%	24µM*	0%	-14%	-27%	6%
Cc1ccc(CN2CCc3nc(Nc4ccc5c(c4)OCCO5)ncc3C2)cc1	9%	.	-6%	21µM*	?	7%
C#CCOCCOCCOCCNc1nc(N2CCN(C(=O)CCCCCCCCCCNC(=O)[C@@H](CCSC)n3cc(CCO)nn3)CC2)nc(N2CCN(C(=O)CCCCCCCCCCNC(=O)[C@H]([C@@H](C)CC)n3cc(CCCCN=C(N)N)nn3)CC2)n1	13%	18%	-11%	?	?	66%
